# According to the supplement of paper PMC11732987, “Enantioselective OTUD7B fragment discovery through chemoproteomics screening and high-throughput optimisation” (Communications Chemistry, 2025):
# A number with no mark means an inactive call.
# Columns and labels:
# Assay in all cases: log2 ratio of Biotin-Ahx-Ub-VS probe labelling (fragment/DMSO); higher = less target engagement (more negative = stronger competition), active = hit call of the paper (q ≤ 0.05, log2 ratio ≤ -1)
# Details in all cases: compound concentration: 200 uM; treatment time: 3 h
# [1] = target: T1, OTUD6B (UniProt Q8N6M0)
# T1 sequence (whole entry): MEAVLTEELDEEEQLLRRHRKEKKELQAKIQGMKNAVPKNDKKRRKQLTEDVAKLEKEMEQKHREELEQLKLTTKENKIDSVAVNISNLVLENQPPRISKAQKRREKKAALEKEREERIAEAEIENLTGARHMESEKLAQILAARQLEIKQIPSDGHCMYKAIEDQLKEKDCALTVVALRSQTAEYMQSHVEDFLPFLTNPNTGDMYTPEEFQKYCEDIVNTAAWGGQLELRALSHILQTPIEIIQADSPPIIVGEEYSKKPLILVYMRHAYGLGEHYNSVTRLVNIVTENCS
# Procedure, shortened: (§1)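 Fragment (200 µM) or vehicle was incubated for 3 h with triplicate HEK293T lysate samples of 495 µg, which were then treated with Biotin-Ahx-Ub-VS at 0.5 µM final for 1 h. Labelled DUBs were enriched on NeutrAvidin, digested with LysC and trypsin, and analysed by diaPASEF LC-MS/MS. Values are average log2 fragment/vehicle ratios from an unpaired t-test on global-median-normalised Spectronaut label-free quantities, using proteins with ≥2 unique peptides.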
# [2] = target: T2, OTUD7B (UniProt Q6GQQ9)
# T2 sequence (whole entry): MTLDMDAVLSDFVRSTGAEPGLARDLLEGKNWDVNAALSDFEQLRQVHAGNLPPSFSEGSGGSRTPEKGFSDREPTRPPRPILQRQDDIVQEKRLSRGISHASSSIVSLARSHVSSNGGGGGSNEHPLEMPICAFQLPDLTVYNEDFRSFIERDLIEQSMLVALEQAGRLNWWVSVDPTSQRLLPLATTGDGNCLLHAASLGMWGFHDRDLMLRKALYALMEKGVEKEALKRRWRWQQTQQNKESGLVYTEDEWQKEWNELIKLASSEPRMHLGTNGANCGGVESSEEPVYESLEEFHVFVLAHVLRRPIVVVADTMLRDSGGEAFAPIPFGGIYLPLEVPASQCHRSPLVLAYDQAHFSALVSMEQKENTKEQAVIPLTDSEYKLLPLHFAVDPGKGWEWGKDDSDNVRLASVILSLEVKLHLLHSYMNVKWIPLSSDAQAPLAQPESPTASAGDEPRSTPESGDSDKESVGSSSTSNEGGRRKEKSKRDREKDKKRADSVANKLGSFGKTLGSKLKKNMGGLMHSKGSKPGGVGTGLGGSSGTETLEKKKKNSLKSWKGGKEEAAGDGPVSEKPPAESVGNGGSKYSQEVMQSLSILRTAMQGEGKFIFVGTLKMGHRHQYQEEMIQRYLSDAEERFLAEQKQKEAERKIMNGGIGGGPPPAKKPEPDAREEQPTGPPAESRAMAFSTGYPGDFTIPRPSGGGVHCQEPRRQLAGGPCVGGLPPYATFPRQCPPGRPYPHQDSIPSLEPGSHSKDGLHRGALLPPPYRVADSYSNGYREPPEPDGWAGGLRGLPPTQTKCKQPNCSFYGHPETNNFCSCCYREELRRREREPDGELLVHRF
# Procedure, shortened: as §1
# [3] = target: PRPF8 (UniProt Q6P2Q9)
# Procedure, shortened: as §1
# [4] = target: T3, PSMD7 (UniProt P51665)
# T3 sequence (whole entry): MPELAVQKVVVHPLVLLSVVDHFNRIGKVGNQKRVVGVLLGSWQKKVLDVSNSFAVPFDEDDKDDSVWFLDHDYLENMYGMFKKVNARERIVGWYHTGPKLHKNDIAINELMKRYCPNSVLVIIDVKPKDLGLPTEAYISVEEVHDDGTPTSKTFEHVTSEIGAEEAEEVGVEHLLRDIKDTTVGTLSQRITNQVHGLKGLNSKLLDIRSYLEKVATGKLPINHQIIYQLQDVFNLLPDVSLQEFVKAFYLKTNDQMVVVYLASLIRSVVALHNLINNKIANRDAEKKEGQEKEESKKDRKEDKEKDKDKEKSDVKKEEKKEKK
# Procedure, shortened: as §1
# [5] = target: UCHL1 (UniProt P09936)
# UCHL1, sequence (P09936 whole entry, looked up): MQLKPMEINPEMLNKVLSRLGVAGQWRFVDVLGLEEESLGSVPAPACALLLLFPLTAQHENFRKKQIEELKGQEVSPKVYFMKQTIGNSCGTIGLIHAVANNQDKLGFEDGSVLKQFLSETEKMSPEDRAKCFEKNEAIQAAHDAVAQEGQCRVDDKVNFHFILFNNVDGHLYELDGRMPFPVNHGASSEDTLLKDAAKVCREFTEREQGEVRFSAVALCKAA
# Procedure, shortened: as §1
# [6] = target: T4, UCHL3 (UniProt P15374)
# T4 sequence (whole entry): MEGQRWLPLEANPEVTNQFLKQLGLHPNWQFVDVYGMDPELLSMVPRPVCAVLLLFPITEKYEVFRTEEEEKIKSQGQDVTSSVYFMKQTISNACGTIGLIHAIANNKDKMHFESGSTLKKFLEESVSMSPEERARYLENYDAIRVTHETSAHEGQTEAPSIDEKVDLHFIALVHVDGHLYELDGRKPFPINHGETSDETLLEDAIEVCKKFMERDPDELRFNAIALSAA
# Procedure, shortened: as §1
# [7] = target: T5, UCHL5 (UniProt Q9Y5K5)
# T5 sequence (whole entry): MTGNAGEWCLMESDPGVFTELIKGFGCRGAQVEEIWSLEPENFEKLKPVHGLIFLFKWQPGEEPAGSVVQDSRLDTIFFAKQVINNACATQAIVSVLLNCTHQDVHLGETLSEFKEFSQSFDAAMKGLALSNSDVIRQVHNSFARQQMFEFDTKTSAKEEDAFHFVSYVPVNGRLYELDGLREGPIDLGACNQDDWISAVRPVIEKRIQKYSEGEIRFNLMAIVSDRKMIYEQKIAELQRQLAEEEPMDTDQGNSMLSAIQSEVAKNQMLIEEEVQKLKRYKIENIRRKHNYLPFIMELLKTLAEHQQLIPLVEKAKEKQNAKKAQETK
# Procedure, shortened: as §1
# [8] = target: USP10 (UniProt Q14694)
# USP10, sequence (Q14694 whole entry): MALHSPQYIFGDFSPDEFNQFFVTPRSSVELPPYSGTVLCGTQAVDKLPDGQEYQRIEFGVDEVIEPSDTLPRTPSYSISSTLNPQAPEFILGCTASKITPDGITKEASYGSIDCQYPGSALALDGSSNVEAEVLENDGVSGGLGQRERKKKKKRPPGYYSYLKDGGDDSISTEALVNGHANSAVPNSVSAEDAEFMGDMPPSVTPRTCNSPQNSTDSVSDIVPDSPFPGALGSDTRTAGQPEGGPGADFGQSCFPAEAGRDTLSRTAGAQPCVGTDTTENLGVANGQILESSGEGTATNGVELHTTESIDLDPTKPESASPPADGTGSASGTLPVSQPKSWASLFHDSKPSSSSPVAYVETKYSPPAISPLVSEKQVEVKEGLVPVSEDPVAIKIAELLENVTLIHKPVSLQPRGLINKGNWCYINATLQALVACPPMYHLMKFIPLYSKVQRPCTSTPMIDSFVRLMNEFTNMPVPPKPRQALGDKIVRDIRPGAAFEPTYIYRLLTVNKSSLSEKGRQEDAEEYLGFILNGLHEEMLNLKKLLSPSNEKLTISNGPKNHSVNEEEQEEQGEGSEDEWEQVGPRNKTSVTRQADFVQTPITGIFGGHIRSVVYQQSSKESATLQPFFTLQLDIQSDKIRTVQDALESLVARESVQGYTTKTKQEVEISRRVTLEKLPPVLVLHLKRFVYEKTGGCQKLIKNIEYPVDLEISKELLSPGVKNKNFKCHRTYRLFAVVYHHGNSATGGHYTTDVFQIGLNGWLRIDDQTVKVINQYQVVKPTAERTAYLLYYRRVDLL
# Procedure, shortened: as §1
# [9] = target: T6, USP15 (UniProt Q9Y4E8)
# T6 sequence (whole entry): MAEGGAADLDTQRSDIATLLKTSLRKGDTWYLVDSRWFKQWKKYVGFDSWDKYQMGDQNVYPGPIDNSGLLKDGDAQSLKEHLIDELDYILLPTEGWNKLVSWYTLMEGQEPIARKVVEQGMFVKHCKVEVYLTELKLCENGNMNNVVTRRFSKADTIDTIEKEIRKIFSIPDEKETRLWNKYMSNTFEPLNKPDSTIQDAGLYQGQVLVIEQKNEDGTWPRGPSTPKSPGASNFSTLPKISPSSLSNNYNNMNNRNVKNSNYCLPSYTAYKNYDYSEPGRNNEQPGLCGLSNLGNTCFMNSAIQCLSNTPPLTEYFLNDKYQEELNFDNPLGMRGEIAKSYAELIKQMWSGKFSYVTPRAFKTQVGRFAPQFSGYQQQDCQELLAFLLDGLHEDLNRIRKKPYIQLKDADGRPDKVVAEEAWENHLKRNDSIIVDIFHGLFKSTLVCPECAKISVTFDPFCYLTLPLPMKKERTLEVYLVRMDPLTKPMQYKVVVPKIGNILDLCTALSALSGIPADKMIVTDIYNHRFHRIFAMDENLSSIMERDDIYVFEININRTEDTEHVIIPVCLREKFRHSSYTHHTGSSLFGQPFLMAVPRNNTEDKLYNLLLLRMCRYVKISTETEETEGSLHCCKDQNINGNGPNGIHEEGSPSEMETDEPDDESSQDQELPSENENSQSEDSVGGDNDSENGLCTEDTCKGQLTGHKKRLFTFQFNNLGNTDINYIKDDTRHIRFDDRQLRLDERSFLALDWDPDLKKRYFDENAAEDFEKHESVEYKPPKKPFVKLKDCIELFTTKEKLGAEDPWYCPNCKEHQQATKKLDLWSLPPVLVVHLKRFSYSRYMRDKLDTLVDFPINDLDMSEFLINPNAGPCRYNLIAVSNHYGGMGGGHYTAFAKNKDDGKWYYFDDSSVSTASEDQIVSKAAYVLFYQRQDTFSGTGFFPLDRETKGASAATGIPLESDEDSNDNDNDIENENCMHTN
# Procedure, shortened: as §1
# [10] = target: USP16 (UniProt Q9Y5T5)
# USP16, sequence (Q9Y5T5 whole entry, looked up): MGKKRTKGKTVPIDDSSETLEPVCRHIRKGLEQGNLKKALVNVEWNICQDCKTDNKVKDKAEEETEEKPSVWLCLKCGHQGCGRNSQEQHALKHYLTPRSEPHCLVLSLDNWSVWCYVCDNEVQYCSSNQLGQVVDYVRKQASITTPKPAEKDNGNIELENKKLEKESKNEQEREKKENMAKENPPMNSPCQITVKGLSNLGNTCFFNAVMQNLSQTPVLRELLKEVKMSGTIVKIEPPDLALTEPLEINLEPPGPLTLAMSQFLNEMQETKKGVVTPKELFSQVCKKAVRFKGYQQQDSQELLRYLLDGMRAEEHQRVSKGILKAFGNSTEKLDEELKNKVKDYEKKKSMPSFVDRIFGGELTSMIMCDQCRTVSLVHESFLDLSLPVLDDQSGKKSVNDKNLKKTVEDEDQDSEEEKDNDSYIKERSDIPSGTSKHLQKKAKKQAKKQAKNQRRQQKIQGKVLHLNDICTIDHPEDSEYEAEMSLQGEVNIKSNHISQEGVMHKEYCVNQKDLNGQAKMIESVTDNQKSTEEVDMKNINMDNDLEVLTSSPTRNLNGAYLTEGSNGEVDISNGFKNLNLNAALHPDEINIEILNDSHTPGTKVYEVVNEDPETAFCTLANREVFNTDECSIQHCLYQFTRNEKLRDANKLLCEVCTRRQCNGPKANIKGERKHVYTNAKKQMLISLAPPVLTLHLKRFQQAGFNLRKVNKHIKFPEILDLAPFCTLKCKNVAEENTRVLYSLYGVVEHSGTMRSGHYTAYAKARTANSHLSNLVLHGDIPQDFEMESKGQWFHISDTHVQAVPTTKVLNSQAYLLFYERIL
# Procedure, shortened: as §1
smiles,measurement,setting,value
CNC(=O)Cn1cc(NC(=O)CCl)cn1,log2 ratio of Biotin-Ahx-Ub-VS probe labelling,[1],-0.476
same,log2 ratio of Biotin-Ahx-Ub-VS probe labelling,[2],-0.454
same,log2 ratio of Biotin-Ahx-Ub-VS probe labelling,[3],1e-05
same,log2 ratio of Biotin-Ahx-Ub-VS probe labelling,[4],-0.0882
same,log2 ratio of Biotin-Ahx-Ub-VS probe labelling,[5],-1.59 (active)
same,log2 ratio of Biotin-Ahx-Ub-VS probe labelling,[6],0.189
same,log2 ratio of Biotin-Ahx-Ub-VS probe labelling,[7],-0.399
same,log2 ratio of Biotin-Ahx-Ub-VS probe labelling,[8],-0.209
same,log2 ratio of Biotin-Ahx-Ub-VS probe labelling,[9],-0.375
same,log2 ratio of Biotin-Ahx-Ub-VS probe labelling,[10],-0.148
